The values that follow come from PubChem BioAssay (Tox21).

A short description of test [1]: qHTS assay for small molecules that induce genotoxicity in human embryonic kidney cells expressing luciferase-tagged ATAD5 - cell viability (AID 651634; calls by dose curve; note: nearly all actives have a fitted effect of over 25% in size). In short, it runs like this: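 HEK293T cells expressing luciferase-tagged ATAD5 were exposed to compound or DMSO for 15.5 hr at 37C, 5% CO2. Viability was then read as live-cell protease activity by CellTiter-Fluor fluorescence after 30 min at 37C.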

The nature of test [2]: qHTS assay for small molecule disruptors of the mitochondrial membrane potential - cell viability (AID 720634; calls by dose curve;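 note: human HepG2 liver cancer cells; series mostly up to about 83 µM; nearly all actives have a fitted effect of over 20% in size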). Summed up: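 HepG2 cells seeded overnight at 37 C, then exposed to compound or DMSO for 1 hr at 37 C, 5% CO2. m-MPI dye added, then CellTiter-Glo for 30 min at room temperature; viability read as ATP luminescence.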
For orientation: qHTS replaces the single test concentration by a dilution series.

Test [3] can be described thus: qHTS assay to test for compound auto fluorescence at 535 nm (green) in HepG2 cells (AID 720675).
The nature of test [4]: qHTS assay to test for compound auto fluorescence at 535 nm (green) in HEK293 cells (AID 720680).
A short description of test [5]: qHTS assay to test for compound auto fluorescence at 460 nm (blue) in HEK293 cell free culture (AID 720681). Summed up: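 Blue fluorescence (Ex 405/Em 460 nm, triamterene-equivalent) was read immediately after pin transfer of compound or DMSO into medium (DMEM, 10% FBS) without cells.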
Test [6] can be described thus: qHTS assay to test for compound auto fluorescence at 535 nm (green) in HEK293 cell free culture (AID 720682). Summed up:
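Green-channel intensity (Ex/Em 485/535 nm) was recorded from compound-treated wells containing only DMEM with 10% FBS. Fluorescein provided the equivalency standard.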

The nature of test [7]: qHTS assay to test for compound auto fluorescence at 590 nm (red) in HEK293 cell free culture (AID 720683). In short, it runs like this: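 Red-channel autofluorescence of compounds in culture medium (DMEM, 10% FBS), no cells, measured at 540/590 nm. Rose Bengal sodium is the reference fluorophore for equivalence.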
Test [8] is described as follows: qHTS assay to test for compound auto fluorescence at 590 nm (red) in HepG2 cell free culture (AID 720684). In short, it runs like this:
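Steps: dispense MEM/10% FBS medium, no cells; pin compound or DMSO vehicle; read red channel, Ex/Em 540/590 nm. Output given as Rose Bengal sodium equivalents.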

Test [9] in a line: qHTS assay to test for compound auto fluorescence at 460 nm (blue) in HepG2 cell free culture (AID 720685). In short, it runs like this: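 Compound (23 nL) or DMSO pinned into cell-free MEM with 10% FBS; blue fluorescence read at 405/460 nm excitation/emission, expressed as auto-fluorescence equivalency to triamterene.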
Test [10] is described as follows: qHTS assay to test for compound auto fluorescence at 535 nm (green) in HepG2 cell free culture (AID 720686).
Test [11] is described as follows: qHTS assay to identify small molecule antagonists of the androgen receptor (AR) signaling pathway using the MDA cell line - cell viability counter screen (AID 743041; note: nearly all actives have a fitted effect of over 45% in size). In short, it runs like this: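 Cells were plated at 3,000 per well and left 5 h. Compounds in DMSO were then pinned in, followed by R1881. After 16 h at 37C, CellTiter-Fluor fluorescence gave viability.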

The subject of test [12] is thyroid hormone receptor (rat, GH3 cells). Put plainly: qHTS assay to identify small molecule agonists of the thyroid receptor (TR) signaling pathway (AID 743066; calls by dose curve).
Test [13] can be described thus: qHTS assay to identify small molecule antagonists of the estrogen receptor alpha (ER-alpha) signaling pathway - cell viability counter screen (AID 743074; calls by dose curve;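 note: HEK293 cells carrying ER-alpha-UAS-bla reporter stimulated with 17beta-estradiol; nearly all actives have a fitted effect of over 45% in size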).
The nature of test [14]: qHTS assay to identify small molecule antagonists of the estrogen receptor alpha (ER-alpha) signaling pathway using the BG1 cell line - cell viability counter screen (AID 743081).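 Note: compound given together with 17beta-estradiol as the ER stimulus; series mostly up to about 70 µM; nearly all actives have a fitted effect of over 45% in size.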
The next test has as its target Aromatase (Homo sapiens) (UniProt P11511). The test can be described thus: qHTS assay to identify aromatase inhibitors (AID 743083). Note: nearly all actives have a fitted effect of over 55% in size. Note: potency is the fitted concentration of half-maximal effect.
A short description of test [15]: qHTS assay to identify aromatase inhibitors - cell viability counter screen (AID 743084).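 Note: cells stimulated with testosterone during compound exposure; nearly all actives have a fitted effect of over 55% in size.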
In test [16] the target is Aryl hydrocarbon receptor (Homo sapiens) (UniProt P35869). Put plainly: qHTS assay to identify small molecule that activate the aryl hydrocarbon receptor (AhR) signaling pathway (AID 743085).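 For activation: HG2L7.5c1 human HepG2 liver cells with stably integrated DRE-driven firefly reporter; series mostly up to about 70 µM.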 Note: nearly all actives have a fitted effect of over 15% in size. Note: potency is the fitted concentration of half-maximal effect. In short, it runs like this: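 AhR agonist activity is inferred from enhanced light output of a DRE-controlled firefly luciferase reporter in HepG2 cells, measured with ONE-Glo following 24 h treatment at 37C.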

A short description of test [17]: qHTS assay to identify small molecule that activate the aryl hydrocarbon receptor (AhR) signaling pathway - cell viability counter screen (AID 743086).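 Note: HepG2 liver cells carrying the AhR DRE luciferase reporter; series mostly up to about 70 µM; nearly all actives have a fitted effect of over 45% in size.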 Summed up:
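Cytotoxicity counter screen: CellTiter-Fluor signal (30 min, 37 C) in 4000 HepG2 cells/well carrying the DRE-luciferase reporter, following 24 h compound exposure at 37 C.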

The nature of test [18]: qHTS assay to identify small molecule phospholipidosis (PLD) inducers (AID 1259344; active = well fitted curve in the direction sought with a large enough effect; an effect the other way counts as inactive or inconclusive). Summed up:
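Phospholipidosis is scored by imaging LipidTOX-stained pits in HepG2 cells exposed to compound for 24 h at 37 C; pit counts and integrated intensities per well and per cell serve as outputs.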

Test [19] addresses Nuclear receptor subfamily 1 group I member 2 (Rattus norvegicus) (UniProt Q9R1A7). The test can be described thus: Rat pregnane X receptor (rPXR) activation by small molecules, qHTS assay (AID 1346983). Note: nearly all actives have a fitted effect of over 20% in size. The settings on record: rPXR luciferase reporter cells, One-Glo luminescence, 24 h; max activation: stronger effect = higher value. Summed up: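 Luminescent readout (One-Glo luciferase, 30 min room temperature) followed 24 hr compound treatment at 37 C of rPXR cells plated 2,000 per well and preincubated 5hr; qHTS format with compounds delivered in DMSO.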

The structures appear in SMILES notation. Where “and” joins values, the source holds several entries; their conditions need not be identical. Equal values may be shown once. Unmarked numbers belong to inactive results. Results filed as inconclusive are left out. Calls of active or inactive are those of the source. Unless noted, calls come from the whole dose curve; as a rule, active = well fitted curve in the direction sought with a large enough effect in the repeat runs; inconclusive = weak or mixed curves; inactive = no such curve, though single readings can be large; an effect the other way counts as inactive or inconclusive.
% is set by controls: 0 for no effect and ±100 for the full control effect.

Sequence of Aryl hydrocarbon receptor (Homo sapiens) (P35869 whole entry, looked up): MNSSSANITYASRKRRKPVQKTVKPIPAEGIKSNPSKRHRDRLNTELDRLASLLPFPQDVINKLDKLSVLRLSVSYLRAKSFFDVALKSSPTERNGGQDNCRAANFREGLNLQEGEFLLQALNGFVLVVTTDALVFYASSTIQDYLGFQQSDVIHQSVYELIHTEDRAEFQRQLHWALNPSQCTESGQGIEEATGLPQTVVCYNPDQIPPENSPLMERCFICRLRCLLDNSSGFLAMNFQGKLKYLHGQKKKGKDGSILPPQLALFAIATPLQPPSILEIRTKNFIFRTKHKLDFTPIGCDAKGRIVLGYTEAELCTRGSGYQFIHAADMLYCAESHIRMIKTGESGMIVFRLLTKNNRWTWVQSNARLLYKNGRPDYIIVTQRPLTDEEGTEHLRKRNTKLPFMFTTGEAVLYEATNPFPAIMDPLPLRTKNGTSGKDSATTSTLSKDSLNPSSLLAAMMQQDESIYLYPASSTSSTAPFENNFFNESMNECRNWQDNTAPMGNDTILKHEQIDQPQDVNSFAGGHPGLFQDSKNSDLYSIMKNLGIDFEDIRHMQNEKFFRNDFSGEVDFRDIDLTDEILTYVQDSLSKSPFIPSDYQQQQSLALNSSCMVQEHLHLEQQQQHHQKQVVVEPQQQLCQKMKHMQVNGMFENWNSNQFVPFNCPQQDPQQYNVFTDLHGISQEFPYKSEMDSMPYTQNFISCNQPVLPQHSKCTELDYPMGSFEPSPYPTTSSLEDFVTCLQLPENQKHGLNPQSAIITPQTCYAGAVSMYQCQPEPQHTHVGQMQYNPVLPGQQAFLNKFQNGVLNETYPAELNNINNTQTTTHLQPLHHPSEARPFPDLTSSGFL
Sequence of Aromatase (Homo sapiens) (P11511 whole entry, looked up): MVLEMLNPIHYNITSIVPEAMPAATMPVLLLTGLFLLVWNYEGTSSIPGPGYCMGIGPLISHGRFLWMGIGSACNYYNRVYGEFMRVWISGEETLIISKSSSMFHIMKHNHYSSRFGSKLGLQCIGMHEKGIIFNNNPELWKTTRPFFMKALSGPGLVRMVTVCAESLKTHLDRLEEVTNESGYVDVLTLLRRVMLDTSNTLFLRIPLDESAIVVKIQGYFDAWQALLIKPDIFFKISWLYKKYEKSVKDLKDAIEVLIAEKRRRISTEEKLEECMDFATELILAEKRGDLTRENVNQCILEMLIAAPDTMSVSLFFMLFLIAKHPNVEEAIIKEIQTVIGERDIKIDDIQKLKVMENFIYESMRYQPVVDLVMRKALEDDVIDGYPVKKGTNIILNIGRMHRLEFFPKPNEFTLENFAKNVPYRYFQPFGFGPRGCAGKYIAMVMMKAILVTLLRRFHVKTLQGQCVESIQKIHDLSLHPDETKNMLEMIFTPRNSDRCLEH
Sequence of Nuclear receptor subfamily 1 group I member 2 (Rattus norvegicus) (Q9R1A7 whole entry, looked up): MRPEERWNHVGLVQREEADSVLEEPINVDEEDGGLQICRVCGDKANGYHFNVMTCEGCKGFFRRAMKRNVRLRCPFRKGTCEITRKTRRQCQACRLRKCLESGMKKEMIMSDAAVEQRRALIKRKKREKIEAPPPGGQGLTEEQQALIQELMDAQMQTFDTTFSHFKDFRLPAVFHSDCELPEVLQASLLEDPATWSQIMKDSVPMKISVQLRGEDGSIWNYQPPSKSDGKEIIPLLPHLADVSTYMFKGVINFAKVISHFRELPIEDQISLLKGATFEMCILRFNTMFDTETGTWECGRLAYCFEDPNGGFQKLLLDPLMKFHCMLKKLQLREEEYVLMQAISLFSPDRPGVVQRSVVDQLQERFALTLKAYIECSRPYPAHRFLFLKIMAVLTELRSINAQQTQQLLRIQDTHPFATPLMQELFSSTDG

In the case of `O=C1CN(O)C(c2ccccc2)=c2cc(Cl)ccc2=N1`, the Potency result in test [1], in test [2], in [3], in [4], in test [5] and in test [6] was “inactive” in each case. In addition, the Potency result in test [9], in [10], in [11], in test [12], in [13] and in test [14] was “inactive” throughout. The Potency result (with Aromatase (Homo sapiens); in test [15]; in test [16]; in test [17]; in [18]) was “inactive” in each case. For the same molecule, the result in [7] and in test [8] was inactive. In test [19], the max activation is -6.23%.
For `O=S(=O)(O)c1cc(O)ccc1O`, the Potency result in [1], in test [2], in [3], in test [4], in test [5] and in test [6] was “inactive” throughout. For the same molecule, the Potency result in [9], in test [10], in test [11], in [12], in [13] and in test [14] was “inactive” in each case. In addition, the Potency result in test [17] and in [18] was “inactive” throughout. In addition, the call in test [7] and in [8] was inactive.
For the molecule `CCC1(c2cnc[nH]2)Cc2ccccc2C1`, the Potency entry in test [1], in test [2], in [3], in test [4], in test [5] and in test [6] was “inactive” each time. The Potency entry in test [9], in test [11], in test [12], in [13], in test [14] and in [15] was “inactive” throughout. In addition, the Potency entry in [17] and in test [18] was “inactive” each time. Moreover, the outcome in test [7] and in [8] was inactive. The Potency in the test with Aromatase (Homo sapiens) is 26.6 µM (active); in test [16] it was 23.7 µM (active) and 8.41 µM (active).
In the case of `Cc1ccc([N+](=O)[O-])c(C)c1`, the Potency result (in the test with Aromatase (Homo sapiens); in test [16]) was “inactive” in each case.
For `CC1(C)S[C@@H]2[C@H](N)C(=O)N2[C@H]1C(=O)O`, the Potency result in test [1], in [2], in test [3], in test [4], in test [5] and in test [6] was “inactive” throughout. Further, the Potency entry in test [9], in [10], in test [11], in [12], in [13] and in test [14] was “inactive” throughout. The Potency entry (with Aromatase (Homo sapiens); in test [15]; in [16]; in test [17]; in test [18]) was “inactive” in each case. Further, the molecule was classed as inactive in [7] and in test [8]. Besides, the max activation in [19] is -2.48%.
Turning to `CCNCC(O)c1cccc(O)c1` (centres undefined), the Potency result in [1], in test [2], in [3], in test [4], in test [5] and in test [6] was “inactive” each time. The Potency entry (in [9]; in test [10]; in [11]; in test [12]; in test [13]; with Aromatase (Homo sapiens)) was “inactive” in each case. Besides, the Potency entry in [15], in [16], in test [17] and in test [18] was “inactive” each time. The molecule was called inactive in test [7] and in test [8]. Moreover, the max activation in test [19] is 1.03%.
For `CC[N+](C)(CC)CCOC(=O)C(O)(c1ccccc1)c1ccccc1`, the Potency result in [1], in test [2], in test [3], in test [4], in test [5] and in [6] was “inactive” each time. The Potency entry in test [9], in [10], in [11], in test [12], in [13] and in test [14] was “inactive” each time. Besides, the Potency entry (in the test with Aromatase (Homo sapiens); in test [15]; in test [16]; in [17]; in test [18]) was “inactive” throughout. Further, the molecule was classed as inactive in test [7] and in [8]. Also, the max activation in [19] was -2.16%.
`CC(C)(C)c1ccc(O)cc1`: the Potency entry in [3], in test [4], in test [5], in test [6], in [9] and in [10] was “inactive” in each case. The Potency result in test [18] was “inactive”. For the same molecule, the outcome in [7] and in test [8] was inactive.
